Out of some 340,000 compounds screened, about 1,200 (0.35%) were called active. Shown is part of a subset that was picked to be rich in actives. Unmarked numbers belong to inactive results. Cut-off read from the data, not from the text of the source: active = inhibition above about 50% (passing the limit was not always enough); inconclusive = no clear call, values can overlap the other calls; inactive = below about 31%.
Assay: blockers of Vif multimerization in cells – imaging, HEK293T, single point, primary screen (AID 602346)
Conditions: Vif self-association by quenched fluorescence, 24 h, at 7.49 µM, stronger effect = higher value
For `Cc1cccc(C(=O)NC2CCN(CC(=O)Nc3cccc(Cl)c3)CC2)c1`, the inhibition was -0.446%. `COc1cc(Cn2c3ccc(NC(=O)CC(C)c4ccccc4)cc3c(=O)n2C)ccc1F` (stereo not drawn) showed an inhibition of -4.26%. For `CCCCCCNC(=O)O[C@H]1CN(C(=O)OC(C)C)N(C(=O)OC(C)C)[C@@H]2CN(S(=O)(=O)c3ccc(C)cc3)C[C@]12O`, the inhibition was -2.14%. For `CC1(C(=O)Nc2cccc3c2CCCC3)CCN1C(=O)CCc1ccc(Cl)cc1Cl` (stereo not drawn), the inhibition was -0.855%. `COc1ccc(C(CNC(=O)COc2ccccc2OC)N2CCCCC2)cc1` (stereo not drawn) gave an inhibition of -2.23%. Compound `CC(C)c1cc(N=O)cc(C(C)C)c1O` has an inhibition of 3.46%. Compound `CC(C)c1cccc(-c2csc(C(O)c3ccccc3)n2)c1` (stereo not drawn) has an inhibition of -7.2%. `O=C1[C@H]2[C@@H](c3ccc(C(F)(F)F)cc3)N[C@]3(CCCN(Cc4ccc(Cl)cc4)C3=O)[C@H]2C(=O)N1Cc1ccccc1` gave an inhibition of 2.09%. With `CCCCC[C@@H]1C=C(C(=O)OCC)[C@H](c2ccccc2)N1S(=O)(=O)c1ccc(C)cc1` the inhibition was 3.46%. In the case of `CCCc1ccc(OCc2ccc(C(=O)N/N=C/c3cccc([N+](=O)[O-])c3)o2)c(OC)c1`, the inhibition was 53.7% (active). `NC(c1ccccc1)c1csc(NC(=O)Nc2cccc(C(F)(F)F)c2)n1` (stereo not drawn) gave an inhibition of 4.85%. In the case of `COC(=O)NNC1=CC(=O)CC(C)(C)C1`, the inhibition was 7.17%. Compound `COc1ccc(C(CNC(=O)COc2ccc([N+](=O)[O-])cc2)N2CCCCC2)cc1` (stereo not drawn) has an inhibition of 3.74%. `CNc1cncc(-c2ccc(NS(C)(=O)=O)cc2)n1` showed an inhibition of 21.1%. For `C#Cc1cc(N2CCN(C(=O)c3ccoc3)CC2)n2nc(-c3cccc(Cl)c3)cc2n1`, the inhibition was -5.39%. With `Cc1ccc(C)c(S(=O)(=O)Nc2cccc(-n3cnnn3)c2)c1` the inhibition was 69.3% (active). For `O=C(NCc1cccc(Cl)c1)C1=CC=CN2CCS(=O)(=O)N=C12`, the inhibition was 52.6% (active). With `CC(=O)Nc1cc(-c2ccccc2N(C)C)cn2c(-c3ccc(F)c(Cl)c3)cnc12` the inhibition was -4.22%. For `Cn1c(/C(C#N)=C2/CCCCCN2)nc2ccccc21`, the inhibition was 5.07%. For `COc1cc(OC)cc(C(=O)N[C@H](C(=O)NNC(=O)c2ccc(Br)cc2)C(C)C)c1`, the inhibition was 1.45%. `COc1ccc(CC(NC(C)=O)C(=O)NC2CCN(C(=O)Nc3ccc(C#N)cc3)CC2)cc1OC` (stereo not drawn) showed an inhibition of -4.35%. In the case of `CCOc1ccccc1NC(=O)Cn1nnc(C(=O)NCc2cccs2)c1N`, the inhibition was 62.1% (active). `CC(=O)Nc1ccc(CNc2nc(NCCN(C)C)nc3cc(-c4ccccc4)sc23)cc1` showed an inhibition of -16%. Compound `OC[C@@H]1CN(Cc2ccncc2)C[C@H](n2cnc3c(N4CCN(c5ccccc5)CC4)ncnc32)O1` has an inhibition of -25.2%. Compound `Cc1nc2c(OCc3cccc(Cl)c3)cccn2c1N(C)CC1CC1` has an inhibition of -11.2%. In the case of `COc1cccc(-n2c(SCC(=O)c3c[nH]c4ccccc34)nc3ccccc3c2=O)c1`, the inhibition was -2.01%. `O=C(c1ccc(N2CCCC2=O)cc1)N1CCN(c2ccc(C(F)(F)F)cc2[N+](=O)[O-])CC1` showed an inhibition of -4.95%. In the case of `CCN(CC)C(=O)C1=C(C)N(Cc2ccc(C(C)(C)C)cc2)C(=O)C(CC(=O)NCc2cccc3ccccc23)C1` (stereo not drawn), the inhibition was -1.52%.
